# An excerpt weighted towards active compounds, which were near 2.1% of everything screened.
# YB-1 expr inh – inhibitors of YB-1 gene expression, primary screen, cell-based, fluorescence; delta delta Cp (YB-1 minus CDIP) (test concentration not listed); 30,000 tested, 0.37% active; U2OS, qRT-PCR YB-1 vs CDIP delta delta Cp, 16 h; stronger effect = higher value; zero = DMSO, each unit about twofold; AID 434959, 2010;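 active = delta delta Cp rounded down to an integer at or above 3, about 3 SD of DMSO wells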;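 note: higher means less YB-1 transcript or more CDIP transcript relative to DMSO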
# ROS inducer – ROS inducers in U2OS cancer cells, primary screen, cell-based, H2DCF-DA fluorescence; U2OS ROS induction; ROS induction (% of piperlongumine), % at 10 µM; 46,000 tested, 2% active; AID 624156, 2012; in the data active = ROS induction above about 79%, passing the limit was not always enough;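 note: 0% = DMSO vehicle median and 100% = reference compound median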
# An asterisk follows results filed as active; ? = inconclusive; . = no result given.
SMILES,YB-1 expr inh,ROS inducer
COc1cccc(CNC(C)c2ccccc2)c1OCc1ccccc1F (stereo not drawn),.,60.8
C[C@@H]1CN([C@@H](C)CO)C(=O)c2cccc(NC(=O)Nc3ccc(C(F)(F)F)cc3)c2O[C@H]1CN(C)Cc1ccc(C(=O)Nc2ccccc2N)cc1,-0.213,91.0*
CC1(C)COC(CC(=O)c2ccncc2)=N1,.,3.3
O=C(NN1C(=O)/C(=C\c2cccnc2)SC1=S)c1ccccc1,0.0374,78.6*
COC(=O)C(CC#Cc1ccc2c(c1)[C@]1(C(=O)N2)[C@H](c2ccc(O)cc2)N2[C@H](c3ccccc3)[C@H](c3ccccc3)OC(=O)[C@H]2[C@@H]1C(=O)N1CCCCCCC1)C(=O)OC,0.0946,39.6
C[C@@H]1CN([C@H](C)CO)C(=O)Cc2cc(NC(=O)CCCCCC(=O)Nc3ccccc3N)ccc2O[C@@H]1CN(C)Cc1ccc(Cl)c(Cl)c1,0.248,83.7*
C[C@@H]1CN([C@H](C)CO)C(=O)Cc2cc(NS(=O)(=O)c3ccccc3)ccc2O[C@@H]1CN(C)Cc1ccc(C(F)(F)F)cc1,-0.118,31.5
O=C(CCCCCCC(=O)Nc1ccccc1O)N/N=C/c1c(F)c(F)c(F)c(F)c1F,-0.271,?
CCCn1c2ccccc2c2nnc(SCC(=O)N3c4ccccc4Sc4ccccc43)nc21,.,0.1
C[C@@H]1CN([C@H](C)CO)C(=O)Cc2cc(NC(=O)Cc3cn(C)c4ccccc34)ccc2O[C@@H]1CN(C)Cc1ccc(-c2ccccc2)cc1,-0.119,109.1*
C[C@@H]1CN([C@H](C)CO)C(=O)c2cccc(NC(=O)c3ccc(-c4nccs4)cc3)c2O[C@@H]1CN(C)Cc1ccc(-c2ccccc2)cc1,-0.232,31.5
O=C(NCCc1csc2nc(-c3ccccc3)nn12)c1cccs1,.,-9.0
CCOc1ccccc1NC(=S)NCC(C)CSc1ccc(C)cc1 (stereo not drawn),.,12.7
C[C@H]1CN([C@@H](C)CO)C(=O)Cc2cc(NS(C)(=O)=O)ccc2O[C@@H]1CN(C)Cc1ccccc1,-0.259,131.1*
C[C@@H]1CN([C@H](C)CO)C(=O)Cc2cc(NC(=O)CCCCCC(=O)Nc3ccccc3N)ccc2O[C@@H]1CN(C)Cc1ccncc1,-0.242,-1.2
C/C(=C/CCC(CO)C1CCC2(C)C3CCC4C(C)(C)C(OC5OC(CO)C(O)C(O)C5O)CC(O)C45CC35CCC12C)COC1OC(CO)C(O)C(O)C1O (stereo not drawn),0.169,-16.8
CCOc1cc2[nH]c(=S)n(CCCC(=O)O)c(=O)c2cc1OCC,.,5.3
CC1CCCCN1CCNc1ccc2nnc(-c3ccc(F)cc3)n2n1 (stereo not drawn),.,42.6
COCCOC(=O)N1C(=O)[C@@]2(c3ccccc31)[C@H](c1ccc(OCCO)cc1)N1[C@H](c3ccccc3)[C@H](c3ccccc3)OC(=O)[C@H]1[C@@H]2C(=O)NC[C@H](O)c1ccccc1,-0.51,189.2*
CC1(C)CC(=O)N(CC(=O)N2CCN(c3cccc(C(F)(F)F)c3)CC2)c2ccccc2S1,.,4.9
O=C1O[C@@H](c2ccccc2)[C@@H](c2ccccc2)N2[C@@H](c3ccccc3OCCO)[C@]3(C(=O)Nc4ccc(C#CCCO)cc43)[C@@H](C(=O)N3CCCCCCC3)[C@H]12,-0.11,220.7*
C[C@@H]1CN([C@H](C)CO)C(=O)c2cccc(NC(=O)c3ccc(-c4nccs4)cc3)c2O[C@@H]1CN(C)Cc1ccc(C(=O)Nc2ccccc2N)cc1,-0.459,213.8*
COc1ccc(CN2C(=O)[C@@H]3[C@H]4C(=O)O[C@H](c5ccccc5)[C@@H](C)N(C)C(=O)CC/C=C/[C@H]4O[C@@]34C=CCN(Cc3ccccc3)C(=O)[C@@H]24)cc1,0.0045,121.9*
COc1ccc2[nH]c3c(=O)n(CCCCC(=O)NCc4ccccc4)c(=S)[nH]c3c2c1,.,8.5
CCN1/C(=C2\C(=O)N(c3ccccc3)N=C2C)C=Cc2ccccc21,.,12.8
SMILES,YB-1 expr inh,ROS inducer
C[C@H](CO)N1C[C@H](C)[C@H](CN(C)C)Oc2c(NC(=O)c3ccncc3)cccc2C1=O,3.55*,17.6
CCCCn1c(CCNC(=O)c2ccco2)nc2ccccc21,.,80.9*
Cc1ccc(C)c(NC(=O)Cn2cccc2)c1,.,33.0
C[C@H]1CN([C@@H](C)CO)C(=O)c2cccc(NC(=O)CCCCCC(=O)Nc3ccccc3N)c2O[C@@H]1CN(C)Cc1ccc2c(c1)OCO2,0.0201,107.7*
COc1ccccc1Nc1nc(N)nc(CSCCO)n1,.,123.1*
C=CCNC(=O)[C@H]1[C@@H]2C(=O)O[C@@H](c3ccccc3)[C@@H](c3ccccc3)N2[C@@H](c2ccccc2OCCO)[C@]12C(=O)N(C(=O)OCCOC)c1ccc(C#CC3=CCCCC3)cc12,-0.109,176.7*
CC(C)(C)c1ccc(-c2nnc(SCC(=O)Nc3ccccc3[N+](=O)[O-])o2)cc1,.,1.2
Cc1cc(C)c(C)c(Cn2cnc3ccccc32)c1C,.,-4.9
CCc1ccccc1NC(=O)c1ccc2nc(N3CCC(C)CC3)sc2c1,.,0.9
Cc1cc(C)c(OCC(=O)Nc2cccc(NC(=O)c3ccco3)c2)c(Br)c1,.,175.9*
CCOC(=O)c1cnn(C(=O)c2c(C)nc3ccccn23)c1N,.,29.2
COc1ccc(CCC(=O)Nc2n[nH]c3nc4cc(OC)ccc4cc23)cc1,.,-5.0
Cc1sc2nc(SC/C=C/c3ccccc3)nc(N)c2c1C,.,15.1
O=C1CCCC2=C1C(c1cccnc1)Nc1ccc3ccccc3c12 (stereo not drawn),.,10.7
COC(=O)c1ccc(NC(=O)Nc2ccccc2)cc1,.,9.0
COc1ccc2c(c1)c(C(=O)ON1C(=O)CCC1=O)c(C)n2C1CC1,3.76*,-2.2

# Bioassay records from PubChem.
